Source: PubChem BioAssay (Sanford-Burnham Center for Chemical Genomics)
Only some compounds are listed: those with a hit (about 2.2% of all), similar ones and a draw of the others.
KKLEB cytotox: cytotoxicity in KKLEB CF airway cells, primary screen, cytotoxicity control for CF NF-kB inhibitor project, cell-based, uHTS, fluorescence assay plates; KKLEB CF airway cells viability, ATPlite luminescence, overnight; stronger effect = lower value; cells stimulated with P. aeruginosa culture filtrate; activity change (cytotoxicity), % at 5 µM; actives 0.36% (n = 360,000); AID 602141, 2011;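 active = corrected activity change at or below -50% at 5 µM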
TRAIL sens C8: viability loss with TRAIL in NB7+C8 cells, primary screen, TRAIL sensitizer project, cell-based, ATPlite luminescence; actives 1% (n = 360,000); inhibition (viability loss, TRAIL sensitization), % at 10 µM; AID 624354, 2012;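 active = compounds causing at least 50% loss of cell viability in the single-dose screen, relative to plate controls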
PPC-1+TRAIL kill: compounds killing PPC-1 cancer cells with TRAIL present, primary screen, TRAIL potentiator project, ATPLite luminescence, uHTS. PPC-1 cells + TRAIL, ATPLite viability luminescence. cell killing (% activity), % at 4 µM or 5 µM. actives 0.41% (n = 220,000). AID 1443, 2008;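 active = cell killing above 50% in the first pass at 4 µM, then a duplicate retest at 5 µM averaging 50% or more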;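 note: plate controls were cells with TRAIL plus DMSO for no effect and medium-only wells lacking cells for full effect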
CF NFkB inh: inhibitors of PAF-induced NF-kB signaling, primary screen, cell-based, GFP fluorescence, uHTS; inhibition, % at 5 µM; KKLEB NF-kB-GFP reporter, GFP fluorescence overnight; actives 0.86% (n = 360,000);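 active = at least 50% inhibition at 5 µM, scaled per plate between neutral and stimulator controls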;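 note: PAF is a Pseudomonas aeruginosa culture filtrate used as stimulus; plate controls were PAF-stimulated DMSO wells for no effect and unstimulated DMSO wells for full effect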
iPSC survival up: enhancers of single-cell hiPSC survival, primary screen, ATPlite luminescence; actives 0.044% (n = 360,000); 100% = ROCK inhibitor wells, 0% = DMSO; AID 602274, 2012; survival enhancement, % at 20 µM; in the data active = survival enhancement above about 18%;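 note: cells exposed to compounds for 16 hours before the ATP read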
HIF-2a inh: HIF-2a reporter inhibitors, primary screen, luminescence, 786-0 RCC cells | AID 624352, 2012 | 786-0 RCC cells HIF-2a reporter, luciferase luminescence, overnight | inhibition, % at 18.8 µM | actives 0.72% (n = 360,000);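 active = inhibition of the luminescence signal of 40% or more relative to plate controls, in a single-dose primary screen at 18.75 µM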
The depositor's hits bear a star; · = not tested or not shown.

SMILES	KKLEB cytotox	TRAIL sens C8	PPC-1+TRAIL kill	CF NFkB inh	iPSC survival up	HIF-2a inh
COc1ccccc1-c1cc2nc(-c3ccccc3)cc(N3CCN(C(=O)c4ccco4)CC3)n2n1	-16	75*	·	34	-1	-23
CC(NNC(=S)N1CCN(c2ccccn2)CC1)c1nccc2ccccc12 (centres undefined)	-12	1	·	0	-1	52*
CC(C)c1ccc(OCC(=O)N2CCN(C(=O)c3ccco3)CC2)cc1	-12	0	·	6	0	-6
CCOc1ccc(/C=C2\SC(=S)N(CCC(=O)N(CCO)c3ccccc3)C2=O)cc1	-1	34	·	6	0	57*
C=CCc1cc(C(=O)N2CCCCC2)ccc1O	-6	-6	-9	51*	2	12
CCOc1ccc(/C=N/NC(=O)c2[nH]c3ccc(C)cc3c2C)cc1	-8	7	·	5	0	-12
CCN(CC(=O)NCc1ccc(F)cc1)C(=O)c1ccc(COc2ccccc2)cc1	-1	-22	·	-10	2	-192
CCCCC(CC)CN1C(=O)/C(=C/c2ccncc2)SC1=S (centres undefined)	-1	86*	3	4	0	24
COc1ccc(-c2nc(N/N=C(\C)c3ccc(O)cc3)c3ccccc3n2)cc1	-21	59*	44	56*	0	-186
CC(=O)O[C@]1(C(C)=O)CC[C@H]2[C@@H]3C[C@H](C)C4=CC(=O)CC[C@]4(C)[C@H]3CC[C@@]21C	21	5	19	53*	0	12
O=C(NNC(=O)c1ccc(-c2ccccc2)cc1)Nc1ccc(F)cc1F	-1	-18	·	-3	0	-22
CC(=O)OCC(=O)[C@@]1(OC(C)=O)[C@@H](C)C[C@H]2[C@@H]3C[C@H](F)C4=CC(=O)C=C[C@]4(C)[C@@]3(F)[C@@H](O)C[C@@]21C	31	12	-7	77*	1	24
O=C(CN1C(=O)c2ccccc2S1(=O)=O)NCc1ccccc1Cl	-1	-2	4	7	2	5
O=C(CSc1nnc(NC(=O)c2ccccc2)s1)NCC1CCCO1 (centres undefined)	1	56*	·	5	0	-85
CC(C)Cc1nc(SCC(=O)N2CCCCC2)c2c(=O)n(C)c(=O)n(C)c2n1	8	33	·	-4	0	16
N#C/C(=C(/O)COc1ccccc1)c1nc2ccccc2s1	10	7	-7	15	1	-138
Cc1ccc(Nc2nc(N)nc(CCl)n2)cc1	-20	93*	48	45	-1	-97
Cc1cc(Br)ccc1NC(=O)CN(C)C(=O)CN1C(=O)NC(C)(C2CC2)C1=O (centres undefined)	-7	5	·	2	1	4
CC12CCC(=O)C=C1CCC1C2CCC2(C)C1CC[C@]2(O)C(=O)CO (some centres undefined)	-4	-2	·	26	0	11
CCCn1c(C)cc(C(=O)COC(=O)c2ccc(Cl)c(S(=O)(=O)N3CCCC3)c2)c1C	-9	6	8	16	0	-126
CC(=O)OCC(=O)C1(O)CCC2C3CCC4=CC(=O)C=CC4(C)C3C(O)CC21C (centres undefined)	31	7	18	75*	0	23
CCN1CCN(C(=O)CCNC(=O)Cn2cnc3ccccc3c2=O)CC1	8	1	·	-18	-1	5
Cc1cc(C)nc(SCC(=O)NC(=O)c2ccccc2O)n1	-6	-10	·	-9	6	10
O=C(NO)c1cc(OCC(F)(F)F)ccc1OCC(F)(F)F	-1	51*	-4	-11	-1	24
COc1ccc(S(=O)(=O)N2CCC(C(=O)N(CC(C)C)C3CCS(=O)(=O)C3)CC2)cc1OC (centres undefined)	-8	2	·	18	0	9
SMILES	KKLEB cytotox	TRAIL sens C8	PPC-1+TRAIL kill	CF NFkB inh	iPSC survival up	HIF-2a inh
CC(=NNC(=S)Nc1ccccc1Cl)c1ccccn1	8	7	·	-1	-2	-200
Cc1ccc(-c2cnn(-c3ccccc3)c2N)cc1	-30	79*	·	-2	-1	-172
O=C(NCc1ccc2c(c1)OCO2)c1nc(S(=O)(=O)Cc2ccccc2)ncc1Cl	-22	12	·	84*	1	19
CC(C)COC(=O)c1ccc2c(c1O)C(=O)c1ccccc1C2=O	-6	57*	36	-2	-1	-175
Cc1cccc(Nc2nc(N)nc(CCl)n2)c1	-6	90*	14	26	-1	-21
CCCCCCn1nc(C(=O)N(CCOC)c2c(N)n(CCCC)c(=O)[nH]c2=O)c2ccccc2c1=O	-11	-15	·	-6	0	14
COc1ccc(CC2C(=O)NC(C)C(=O)N(C)C3Cc4ccc(cc4)Oc4cc(ccc4O)CC(C(=O)NC(C)C(=O)NC(C)C(=O)N2C)N(C)C3=O)cc1 (centres undefined)	-45	66*	·	88*	-3	82*
Cc1ccc(CNC(=S)Nc2ccc(NS(=O)(=O)c3ccc(C)cc3)cc2)cc1	-1	16	·	-35	0	6
CC(=O)c1ccc(OCc2cc(C(=O)N(C)CCOc3ccc(C)cc3)no2)cc1	8	-1	·	-17	0	-243
CC(=O)OCC(=O)C1(O)CCC2C3CC(C)C4=CC(=O)C=CC4(C)C3(F)C(O)CC21C (centres undefined)	19	10	·	80*	0	18
Clc1ncnc2c1oc1ccccc12	3	65*	11	-4	-6	-233
CC(C)c1nc2sc3c(NCc4ccccc4)ncnc3c2c2c1COC(C)(C)C2	-29	-1	-1	36	2	2
Cc1ccc2[nH]c3c(c2c1)CCCC3NC(=O)CCl (centres undefined)	-65*	46	·	62*	3	12
CC(Oc1ccccc1)C(=O)Nc1nc2c(s1)C(=O)CC(C)(C)C2 (centres undefined)	11	6	11	-26	-1	-8
CCN1CCN(Cc2ccc(NC(=O)c3cc(NC(=O)c4cc(-c5ccc(OC)cc5)n[nH]4)cc(OC)c3)cc2C(F)(F)F)CC1	-10	88*	31	14	-3	-32
CC1=NN(C(N)=S)C(=O)C1N=Nc1cccc(C(=O)O)c1 (centres undefined)	4	4	·	0	0	46*
